Hits are enriched below; roughly 1.1% of the tested compounds scored in any of these assays.
HTR5A ag: counter-screen for OPRM1-OPRD1 agonists: human HTR5A agonism; P47898; AID 504692; HTR5A agonist assay, luminescence, cell-based; hit rate 0.61% among 340,000; activation, % at 9.3 µM; in the data active = activation mostly above about 9.5%, no sharp cut-off; inactive = mostly below about 7.6%;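 also: 0% = cells with vehicle only and 100% = reference agonist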
HTR5A inv ctr: HTR5A inverse agonism, opioid heterodimer counter-screen | AID 504634 | HTR5A cell line, luminescence | inhibition, % at 9.3 µM | hit rate 0.083% among 340,000 | P47898; in the data active = inhibition mostly above about 23%, no sharp cut-off; inactive = mostly below about 18%;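 also: 0% = cells with DMSO and 100% = no-cell wells with DMSO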
MOR-DOR inv ag: mu-delta opioid heterodimer inverse agonism. AID 504357. hit rate 0.21% among 340,000. P35372+P41143. inhibition, % at 9.3 µM. cell-based MOR-DOR heterodimer luminescence; in the data active = inhibition above about 22%, passing the limit was not always enough;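 also: 0% = cells with DMSO and 100% = wells without cells with DMSO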
Target sequence (P35372 whole entry, looked up): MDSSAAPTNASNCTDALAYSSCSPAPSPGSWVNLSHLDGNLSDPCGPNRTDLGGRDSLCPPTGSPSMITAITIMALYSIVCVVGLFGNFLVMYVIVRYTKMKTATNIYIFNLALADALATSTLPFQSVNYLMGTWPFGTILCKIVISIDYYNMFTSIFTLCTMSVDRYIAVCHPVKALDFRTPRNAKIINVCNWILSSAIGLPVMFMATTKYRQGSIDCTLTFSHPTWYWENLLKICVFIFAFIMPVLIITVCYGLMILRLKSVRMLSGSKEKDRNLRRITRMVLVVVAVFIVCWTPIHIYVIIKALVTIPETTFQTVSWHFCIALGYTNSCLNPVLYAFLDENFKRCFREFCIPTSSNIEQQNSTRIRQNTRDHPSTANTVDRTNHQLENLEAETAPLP
Target sequence (P41143 whole entry, looked up): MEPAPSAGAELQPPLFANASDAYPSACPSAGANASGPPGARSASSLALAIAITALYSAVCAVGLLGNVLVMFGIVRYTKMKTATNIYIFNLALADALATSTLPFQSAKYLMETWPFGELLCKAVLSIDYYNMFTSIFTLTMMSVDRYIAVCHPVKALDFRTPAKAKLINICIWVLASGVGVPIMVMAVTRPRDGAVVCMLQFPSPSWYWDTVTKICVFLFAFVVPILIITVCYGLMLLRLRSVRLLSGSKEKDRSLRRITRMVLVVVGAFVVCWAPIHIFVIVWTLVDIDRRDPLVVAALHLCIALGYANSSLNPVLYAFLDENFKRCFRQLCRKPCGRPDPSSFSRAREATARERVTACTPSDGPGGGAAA
MOR-DOR ag: OPRM1-OPRD1 heterodimerization agonism | P35372+P41143 | hit rate 0.3% among 340,000 | cells, luminescence | AID 504326 | activation, % at 9.3 µM; in the data active = activation above about 18%;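 also: 0% = vehicle-treated cells and 100% = reference agonist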
* marks the source's active call; other numbers are inactive results; i = inactive; + = active, no number.

SMILES	HTR5A ag	HTR5A inv ctr	MOR-DOR inv ag	MOR-DOR ag
On1ccccc1=S	-10	23	+	i
CC(c1ccccc1)C(OC(=O)c1cccc([N+](=O)[O-])c1C(=O)O)c1ccccc1 (configuration not stated)	0	-1	18	-4
N/C(=N\OC(=O)c1ccc(Cl)cc1)c1cccnc1	14*	-23	-55	9
COCCN=C1N[C@@H](c2cccc(C(F)(F)F)c2)C(C(=O)OC)=C(C)N1Cc1ccccc1	6	-7	5	-1
CCCS(=O)(=O)N1CCCC(C(=O)NCCc2cccc(C)c2)C1 (configuration not stated)	0	0	14	-3
COc1cccc(CN2CC(C(=O)NCCc3ccc(C)s3)CCC2=O)c1 (configuration not stated)	3	13	1	0
O=C(COc1cccc(Br)c1)NN=C1c2ccccc2-c2ccccc21	1	-12	12	-2
COc1ccccc1CN=C1NC(=O)C(CC(=O)Nc2ccc(C(C)=O)cc2)S1 (configuration not stated)	13*	8	-2	0
Cc1ccc2[nH]cc(CCNC(=O)C3CCCO3)c2c1 (configuration not stated)	11*	-42	-1	0
O=C(/C=C/c1ccccc1)NNC(=O)c1cccc(Cl)c1	0	0	3	-1
Cc1sc(NC(=S)Nc2ccc(F)cc2)c(C(N)=O)c1C	-5	12	4	-1
O=C(CSc1n[nH]c(-c2cccs2)n1)N1CCN(S(=O)(=O)c2ccc3ccccc3c2)CC1	9.8*	11	-23	4
NC(=O)CCCn1c(C(=O)c2ccc(Cl)cc2)c2ccc([N+](=O)[O-])cc2[n+]1[O-]	11	-27	-11	2
CCn1c(NCc2ccccn2)nc2c1c(=O)n(C)c(=O)n2C	14*	4	11	-2
O=C(O)c1ccccc1C(=O)Nc1ccc(Br)c(C(F)(F)F)c1	-4	-5	6	-1
CCOc1cc(N2CCOCC2)c(OCC)cc1NC(=O)CN1CCC(Cc2ccccc2)CC1	12*	-32	2	0
Cc1ccc(NC(=O)COC(=O)c2ccc(-n3nc(C)cc3C)cc2)c(F)c1	5	3	1	0
Cc1ccnc(NS(=O)(=O)c2ccc(Oc3ccccc3)cc2)c1	7	0	9	-2
Cc1cccc(N(C(=O)CNC(=O)c2ccco2)C(C(=O)NC2CCCCC2)c2cccnc2)c1 (configuration not stated)	0	-14	9	-1
Cc1ccc(Nc2nnc(SCC(=O)c3ccc(O)cc3O)s2)cc1	2	11	3	0
O=c1ccc(S(=O)(=O)N2CCCC2)cn1Cc1ccc(F)cc1	-2	6	13	-2
Cc1ccc(CC2(c3ccccc3)NC(=O)NC2=O)cc1 (configuration not stated)	-3	12	7	-1
COC(=O)c1nn(-c2ccccc2)c(=O)cc1Sc1ccc(Cl)cc1	0	-1	1	0
CCS(=O)(=O)Nc1ccc(C(=O)CC2(O)C(=O)Nc3ccc(Br)cc32)cc1 (configuration not stated)	8	31	8	-2
COc1cccc(C=NNc2nc3ccccc3s2)c1OC	9.7*	-40	-30	6
SMILES	HTR5A ag	HTR5A inv ctr	MOR-DOR inv ag	MOR-DOR ag
Cc1ccccc1/C(N)=N/OC(=O)c1cccs1	12*	-1	-59	9
O=C(NCCNc1ccc([N+](=O)[O-])cc1C(F)(F)F)c1cccc(F)c1	14*	6	-9	2
O/C(=C\c1nc2ccccc2nc1/C=C(\O)c1ccccc1)c1ccccc1	-9	4	71*	-14
CCn1c(=O)c([N+](=O)[O-])c(Cl)c2ccccc21	-8	19	35*	-7
CC(C)(C)c1cc(=O)[nH]c(SCc2ccccc2Cl)n1	12*	-32	-45	8
Cc1c(OCC(=O)NCc2ccncc2)ccc2c3c(c(=O)oc12)CCC3	12*	-46	20	-4
COC(=O)C1=C(C)NC(=O)/C1=C\c1ccco1	11*	-33	8	-2
Cc1cccc2c1N(CCCOc1ccc(C(C)(C)C)cc1)C(=O)C2=O	5	-14	30*	-5
Cc1csc(NC(=O)c2c(O)c3c(n(CC(C)C)c2=O)CCCC3)n1	11*	-15	18	-3
O=C(Nc1ccc(-c2noc(COc3ccccc3Cl)n2)cc1)c1ccco1	12*	-21	-11	3
C/C(=N/Nc1ccc([N+](=O)[O-])cc1)c1c[nH]c2ccccc12	-8	30*	14	-3
CC1=C(C)CC(C(=O)NC2CCN(C(C)C)CC2)C(C(=O)O)C1 (configuration not stated)	8	-20	9	-2
O=C(NCCNc1ccc([N+](=O)[O-])cc1C(F)(F)F)c1ccccc1	0	10	-4	1
Cc1cc(C)c(C#N)c(SCC(=O)c2ccccc2)n1	5	-3	12	-2
C/C(=N\Nc1nc2ccccc2[nH]1)c1ccccn1	-8	20	61*	-11
Cc1cc(=O)c2c([nH]1)c(C)cc1[nH]c(C)c(C)c12	-1	2	14	-3
Cn1cc(/C=C(\NC(=O)c2ccccc2Cl)C(=O)NCCCn2ccnc2)c2ccccc21	4	-17	6	-1
Cc1cc(C(=O)CSc2nc3ccccc3[nH]2)c(C)n1CC1CCCO1 (configuration not stated)	13*	-21	-102	18
CCCN1CCC(=O)N([C@H](COc2ccccc2)Cc2ccccc2)CC1	3	-1	3	0
CCc1nnc(NS(=O)(=O)c2ccc(Nc3ccc([N+](=O)[O-])c4nonc34)cc2)s1	-11	31*	36*	-7
CCC1Nc2ncnc(N3CCOCC3)c2N(Cc2ccc(OC)cc2)C1=O (configuration not stated)	3	-4	15	-3
COc1ccc(Br)cc1-c1nc(CCl)cs1	-4	11	14	-3
Cc1cccc(/C=N/NC(=O)c2ccc(NC(=O)c3ccc(Cl)cc3)cc2)n1	3	-3	-36	7
Cc1cc(C)c(O)c(CN(C)Cc2cc(Cl)cc(Cl)c2O)c1	13*	-53	-20	4
CCCC(=Nc1ccccc1OC)C1=C(O)CC(c2ccccc2)CC1=O (configuration not stated)	-2	31	-9	2
O=C(O)C1CCCN1C(=O)NC1CCCCC1 (configuration not stated)	1	-2	13	-3
CC(C)(C)CC(=O)N1CCC(c2nc3c(nnn3Cc3c(F)cccc3Cl)c(=O)[nH]2)CC1	11*	27	8	-1
CCOC(=O)c1c(-c2ccccc2)oc2cc(CN(C)C)c(O)c(CN(C)C)c12	12*	-38	5	-1
